Records with an inconclusive call do not appear. Activity calls are given as the source filed them. The call rests on the fitted dose curve; in most records, active means well fitted cell-killing curve with a large enough effect in the repeat runs; inconclusive means weak or mixed curves, or effect the other way; inactive means no such curve, though single readings can be large or run the other way.
experiment: qHTS assay to identify small molecule agonists of the vitamin D receptor (VDR) signaling pathway - cell viability counter screen (AID 743224); settings: VDR-bla HEK293T viability, CellTiter-Glo luminescence, 16 h; series mostly up to 62.6 µM; further: nearly all actives have a fitted effect of over 50% in size
From the text: U.S. Tox21 Program National Center for Advancing Translational Sciences [NCATS] NIH Chemical Genomics Center [NCGC] U.S. Environmental Protection Agency [EPA] National Institutes of Environmental Health Sciences [NIEHS] National Toxicology Program [NTP] U.S. Food and Drug Administration [FDA] Tox21 Assay Overview: The vitamin D receptor (VDR), a member of nuclear hormone receptor superfamily, plays a critical role in calcium homeostasis and bone metabolism. It is also involved in cell differentiation and growth, and thrombogenicity. […] The cytotoxicity of the Tox21 compound library against the VDR-bla cell line was tested in parallel by measuring the cell viability using CellTiter-Glo assay (Promega, Madison, WI) in the same wells.
Tox21 Assay Protocol Summary: VDR-bla cells were dispensed at 2,000 cells/6 uL/well into black wall/clear-bottom 1536-well plates using a Multidrop Combi (Thermo Fisher Scientific, Waltham, MA) dispenser. After the assay plates were incubated at a 37C and 5% CO2 for 4 h, 23 nL of compounds dissolved in DMSO, positive controls or DMSO only was transferred to the assay plate by a Pintool station (Kalypsys, San Diego, CA). The plates were incubated at 37C and 5% CO2 for 16 h. After 1 uL of LiveBLAzerTM B/G FRET substrate was added using a Bioraptr Flying Reagent Dispenser (FRD) workstation (Beckman Coulter, Indianapolis, IN, USA), the plates were incubated at room temperature for 2 h, and fluorescence intensity was measured by an Envision plate reader (PerkinElmer, Shelton, CT). For cell viability readout that measures cytotoxicity, 3 ul/well of CellTiter-Glo reagent was added into the assay plates using a FRD. After 30 min incubation at room temperature, the luminescence intensity in the plates was measured using a ViewLux (PerkinElmer) plate reader.

| SMILES | outcome |
| --- | --- |
| CCCCC[Si](OCC)(OCC)OCC | inactive |
| C=C(C)C(=O)OC1CC(C)CC(C)(C)C1 (stereo not given) | inactive |
| CCCCCC(=O)OCC | inactive |
| Cc1ccccc1C(=O)N1CC/C(=N\OS(=O)(=O)O)c2ccc(Cl)cc21 | inactive |
| C=CCOCC(CO)(COCC=C)COCC=C | inactive |
| C1=CCC(c2ccccc2)CC1 (stereo not given) | inactive |
| O=S(=O)(O)c1cc(O)ccc1O | inactive |
| CC(Cl)COP(=O)(OCC(C)Cl)OCC(C)Cl (stereo not given) | inactive |
| Cc1nc2ccccc2c(=O)o1 | inactive |
| CCCCCC1Nc2cc(C(F)(F)F)c(S(N)(=O)=O)cc2S(=O)(=O)N1 (stereo not given) | inactive |
| Cc1ccc2c(c1)c1c3n2CCNC3CCC1 (stereo not given) | inactive |
| Cn1c(=O)c2c(ncn2CC2OCCO2)n(C)c1=O | inactive |
| Cc1ccc(S(=O)(=O)NC(=O)NC2CCCCCCC2)cc1 | inactive |
| CO[Si](CCCS)(OC)OC | inactive |
| COC(/C=C(\C)CCC=C(C)C)OC | inactive |
| CC(C)c1ccccc1O | inactive |
| C=CCOC(=O)c1ccc(C(=O)OCC=C)c(C(=O)OCC=C)c1 | inactive |
| CO/N=C(/C(=O)N[C@@H]1C(=O)N2C(C(=O)O)=C(Cn3nnc(C)n3)CS[C@H]12)c1csc(N)n1 | inactive |
| COc1cc2c3cc1Oc1cc(ccc1O)C[C@@H]1c4c(cc(OC)c(O)c4Oc4ccc(cc4)C[C@@H]3N(C)CC2)CC[N+]1(C)C | inactive |
| O=c1cc(O)c(Cl)c[nH]1 | inactive |

| SMILES | outcome |
| --- | --- |
| Cc1ccccc1N1CCN(CCc2nnc3n2CCCC3)CC1 | inactive |
| CCCCCCCC[Si](OCC)(OCC)OCC | inactive |
| CC(=O)N1CCN(c2ccc(O)cc2)CC1 | inactive |
| CCOC(=O)CC(CC(=O)OCC)(OC(C)=O)C(=O)OCC | inactive |
| CC(=O)OCCCc1ccccc1 | inactive |
| CCCCCCCCCCCCCCCC(=O)NCCO | inactive |
| CCNC(=O)/C=C/c1cccc(Br)c1 | inactive |
| NC(=O)NC(=O)Cc1ccccc1 | inactive |
| Nc1ccc(S(=O)(=O)NC(=O)c2ccccc2)cc1 | inactive |
| CCCCCCCCCCCCCCCCI | inactive |
| Cc1ccc(C(=O)C(=O)O)cc1C | inactive |
| C=CC(C)(O)CC/C=C(\C)CC (stereo not given) | inactive |
| CCCCCCCCCCCCC1CO1 (stereo not given) | inactive |
| C[C@H](CCC(=O)NCC(=O)O)[C@H]1CC[C@H]2[C@@H]3[C@H](O)C[C@@H]4C[C@H](O)CC[C@]4(C)[C@H]3C[C@H](O)[C@]12C | inactive |
| CCCOC(=O)CCCCC(=O)OCCC | inactive |
| C/C=C(\C)C(=O)OCC/C=C\CC | inactive |
| C=CCOc1c(Br)cc(C(C)(C)c2cc(Br)c(OCC=C)c(Br)c2)cc1Br | inactive |
| CCN(CCO)c1cccc(C)c1 | inactive |
| Cc1cccc(C(=O)O)c1[N+](=O)[O-] | inactive |
| Cc1nc(C)nc(N2C[C@@H](C)N(c3ccnc([C@@H](C)O)n3)[C@@H](C)C2)n1 | inactive |
